Some test systems named below: K-562 leukemia; MALME-3M melanoma; MDA-MB-231 breast; RXF 393 renal; SF-268 CNS; SF-295 CNS; SF-539 CNS; UACC-257 melanoma; M14 melanoma; HCT-15 colon; HT29 colon; SNB-75 CNS; SNB-19 CNS; U251 CNS; PC-3 prostate; SK-MEL-5 melanoma; UACC-62 melanoma; LOX IMVI melanoma; SK-MEL-28 melanoma; DU-145 prostate.
Holding throughout (test): NCI-60 one-dose screen, 48 h (100 = growth as untreated, 0 = no growth, -100 = all killed)
Conditions in all cases: 10 µM unless noted

This is part of a sample that, as a whole, favours compounds with a hit. Of some 83,000 tested, about 20% had one in any assay.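 Percent growth is the endpoint: 0 to 100 indicates growth inhibition (40 means 60% inhibition), 0 means no net growth, and negative values indicate cell death.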 A number with no mark means an inactive call. Calls of active or inactive are those of the source. The calls were made as follows: active = growth percent below 10; inactive = the rest.

Consider `O=C1C=CC(=O)N1CO`, for which the growth in the experiment with K-562 leukemia was -29.9% (active); in the experiment with MALME-3M melanoma it was 130%; in the experiment on MDA-MB-231 breast it was 109%; in the experiment with RXF 393 renal, 168%; in the experiment on SF-268 CNS, 111%; in the experiment on SF-295 CNS, 131%. Moreover, the growth in the experiment with SF-539 CNS was 111%; with UACC-257 melanoma, 109%; in the experiment with M14 melanoma, 109%; with HCT-15 colon, 116%; in the experiment on HT29 colon, 105%; with SNB-75 CNS, 100%. The growth was 103% in the experiment with SNB-19 CNS; 117% with U251 CNS; 102% with PC-3 prostate; 114% in the experiment with SK-MEL-5 melanoma; 106% in the experiment with UACC-62 melanoma; 120% in the experiment on LOX IMVI melanoma. In the experiment on SK-MEL-28 melanoma, the growth is 117%.
As to `NC(=Nc1ccccc1)SCCCSC(N)=Nc1ccccc1`, the growth in the experiment on DU-145 prostate is 95.7%; in the experiment with K-562 leukemia it was 75%; in the experiment with MDA-MB-231 breast it was 79.5%; in the experiment on RXF 393 renal, 99.5%; in the experiment on SF-268 CNS, 95.6%; with SF-539 CNS, 93.6%. The growth with UACC-257 melanoma was 108%; in the experiment on M14 melanoma it was 95.6%; with HCT-15 colon, 82.4%; in the experiment with HT29 colon, 93.9%; in the experiment with SNB-75 CNS, 78.4%; with SNB-19 CNS, 95.8%. Besides, the growth in the experiment with U251 CNS is 95.6%; in the experiment on PC-3 prostate, 74.7%; in the experiment on SK-MEL-5 melanoma it was 85.5%; in the experiment with UACC-62 melanoma, 73.4%; with LOX IMVI melanoma, 86.7%; in the experiment on SK-MEL-28 melanoma, 106%.
Turning to `Cc1cc(C#Cc2ccccc2)ccc1-n1c(/C=C/c2ccc(F)cc2)nc2ccccc2c1=O`, the growth is 98.5% in the experiment with DU-145 prostate; 48.5% in the experiment on K-562 leukemia; 75.9% in the experiment with MDA-MB-231 breast; 99.1% with RXF 393 renal; 86.4% in the experiment with SF-268 CNS; 102% in the experiment with SF-539 CNS. The growth is 86.7% in the experiment with UACC-257 melanoma; 81.2% in the experiment with M14 melanoma; 69.8% in the experiment on HCT-15 colon; 59.3% in the experiment with HT29 colon; 88.5% in the experiment on SNB-19 CNS; 82% with U251 CNS. Also, the growth with PC-3 prostate is 18.2%; in the experiment with SK-MEL-5 melanoma, 36.8%; with UACC-62 melanoma, 55.1%; in the experiment on LOX IMVI melanoma, 71.2%; in the experiment on SK-MEL-28 melanoma, 94.4%.

Source of the values: PubChem BioAssay (NCI).
